From the supplement of paper PMC13380429

Tested on: Vero E6 infected with SARS-CoV-2
Test: morphology score (similarity to uninfected cells); higher = more like uninfected cells
Details: 24 h

Structure (SMILES) | morphology score
C[C@]12CCC(=O)C=C1[C@@H]1C[C@@H]1[C@H]1[C@@H]3[C@@H]4C[C@@H]4[C@@]4(CCC(=O)O4)[C@@]3(C)CC[C@@H]12 [drospirenone] (10 µM) | 0.176
CCCCC/C=C\C/C=C\C/C=C\C/C=C\CCCC(=O)Nc1ccc(O)cc1 (10 µM) | 0.0145
CC(=O)Nc1cccc(-n2c(=O)n(C3CC3)c(=O)c3c(Nc4ccc(I)cc4F)n(C)c(=O)c(C)c32)c1 [trametinib] (0.833333 µM) | 0.263
CCN(CC)CCNC(=O)c1c(C)[nH]c(/C=C2\C(=O)Nc3ccc(F)cc32)c1C [sunitinib] (0.833333 µM) | 0.396
Cc1ncc(OC[C@@]2(c3cccc(F)c3)C[C@H]2C(=O)Nc2ccc(F)cn2)c(C)n1 [lemborexant] (10 µM) | 0.0108
Cc1ccccc1/N=N/c1ccc(NC(=O)c2ccnn2C)c(C)c1 (10 µM) | -0.087
COc1cccc([C@@H](C)NCCCc2ccccc2Cl)c1 [tecalcet] (10 µM) | 0.534
C=C1C(=O)O[C@@H]2[C@H]3O[C@]3(C)CC/C=C(\C)CC[C@@H]12 [parthenolide-(alternate-stereo)] (0.833333 µM) | 0.111
CC1(C)Cc2c(-c3ccccc3)c(-c3ccc(Cl)cc3)c(CC(=O)O)n2C1 [licofelone] (10 µM) | 0.31
N=C(N)NCCC[C@H](NC(=O)[C@@H]1CCCN1C(=O)[C@@H]1CSSC[C@H](N)C(=O)N[C@@H](Cc2ccc(O)cc2)C(=O)N[C@@H](Cc2ccccc2)C(=O)N[C@@H](CCC(N)=O)C(=O)N[C@@H](CC(N)=O)C(=O)N1)C(=O)NCC(N)=O [vasopressin] (10 µM) | 0.0923
O=C(/C=C/c1c(C(=O)O)[nH]c2cc(Cl)cc(Cl)c12)Nc1ccccc1 [gavestinel] (10 µM) | 0.121
COc1cc2ncnc(Nc3ccc(O)c(Br)c3)c2cc1OC (10 µM) | -0.194
Cc1cc(Nc2nc(N[C@@H](C)c3ncc(F)cn3)ncc2Cl)[nH]n1 (10 µM) | 0.046
O=c1ccc2ccccc2o1 [coumarin] (10 µM) | 0.114
O=C(O)CCn1c2c(c3ccccc31)C[C@H](NS(=O)(=O)c1ccc(F)cc1)CC2 [ramatroban] (10 µM) | -0.0055
CCCCC/C=C\C=C\CCCCCCCCC(=O)O [trans-10,cis-12-conjugated-linoleic-acid] (10 µM) | 0.0778
Cc1c(Cl)cccc1Nc1ccccc1C(=O)O [tolfenamic-acid] (10 µM) | 0.00971
CC[C@@H](C)c1ccc(NC(=O)Cn2cnc3c2c(=O)n(C)c(=O)n3C)cc1 (racemic) (10 µM) | 0.119
Cc1cc(CCC[C@H](CC(=O)NO)C(=O)N[C@H](C(=O)N[C@H](C)c2ccccc2)C(C)(C)C)ccc1-c1ccccc1 (0.833333 µM) | -0.0923
CCN(CC)c1ccc(/C=N/NC(=O)c2ccc(O)cc2)cc1 (10 µM) | -0.186
C[N+]1(C)[C@@H]2CC[C@H]1C[C@@H](OC(=O)C(O)c1ccccc1)C2 (stereo partly drawn) [homatropine-methylbromide] (10 µM) | -0.0363
COC(=O)C(Cc1ccc(OCCn2c(=O)sc3cc(C(=O)c4ccccc4)ccc32)cc1)C(=O)OC (10 µM) | 0.318
C[C@@H]1NC(=O)[C@@H]2CCCN2C(=O)[C@H](CC(N)=O)NC(=O)[C@@H]2CSSC[C@H](N)C(=O)N[C@H]3CSSC[C@H](NC1=O)C(=O)N[C@@H]([C@@H](C)O)C(=O)NCC(=O)N[C@H](C(=O)N[C@@H](Cc1ccc(O)cc1)C(=O)O)CSSC[C@H](NC(=O)[C@H](Cc1ccc(O)cc1)NC(=O)[C@H](CCC(=O)O)NC3=O)C(=O)N2 [linaclotide] (10 µM) | 0.0259
COC(=O)C1=C(C)NC(C)=C(C(=O)OC(C)C)[C@@H]1c1cccc2nonc12 [isradipine] (10 µM) | -0.0665
O=C(O)c1ccc(-n2nc(-c3ccccc3O)nc2-c2ccccc2O)cc1 [deferasirox] (0.833333 µM) | 0.0304
O=C(CCCCCCNC(=O)c1cnc(N(c2ccccc2)c2ccccc2)nc1)NO (0.833333 µM) | -0.13
CN/C(=N\c1ccc(C2=NNC(=O)CC2C)cc1)NC#N (stereo not drawn) [siguazodan] (10 µM) | 0.0721
Oc1ccc2c3c1O[C@H]1c4oc5ccccc5c4C[C@@]4(O)[C@@H](C2)N(CC2CC2)CC[C@]314 [naltriben] (10 µM) | -0.128
